# Test results: the supplement of paper PMC4466140
# Target: SpBzz1-D2
# Test: SPOT peptide array binding signal intensity (averaged, normalized) (arbitrary units (background-subtracted, floor 0; scale differs between SH3 domains)); higher = stronger binding of the SH3 domain to the peptide
# Protocol: (§1)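 GST-tagged SH3 domains from S. cerevisiae (Sc), A. gossypii (Ag), C. albicans (Ca) and S. pombe (Sp) were incubated at 10 ug/ml overnight at 4 C on cellulose SPOT membranes carrying 292 synthetic 15-mer peptides mined from the S. cerevisiae proteome (cysteines replaced by serines). Binding was detected with anti-GST antibody, HRP secondary and chemiluminescence, quantified with Genespotter, and reported as normalized spot intensities averaged over biological replicates.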
row,Binder,SPOT peptide array binding signal intensity
1,LKVTPGRRAPTISKI,1.25

# Target: SpCyk3
# Test: as above
# Protocol: as §1
row,Binder,SPOT peptide array binding signal intensity
1,LKVTPGRRAPTISKI,1.5

# Target: SpHof1
# Test: as above
# Protocol: as §1
row,Binder,SPOT peptide array binding signal intensity
1,LKVTPGRRAPTISKI,37.8

# Target: SpHof1-2
# Test: as above
# Protocol: as §1
row,Binder,SPOT peptide array binding signal intensity
1,LKVTPGRRAPTISKI,0.5

# Target: SpHof1-3
# Test: as above
# Protocol: as §1
row,Binder,SPOT peptide array binding signal intensity
1,LKVTPGRRAPTISKI,165

# Target: SpHse1
# Test: as above
# Protocol: as §1
row,Binder,SPOT peptide array binding signal intensity
1,LKVTPGRRAPTISKI,67.8

# Target: SpLsb1
# Test: as above
# Protocol: as §1
row,Binder,SPOT peptide array binding signal intensity
1,LKVTPGRRAPTISKI,≤ 0

# Target: SpLsb4
# Test: as above
# Protocol: as §1
row,Binder,SPOT peptide array binding signal intensity
1,LKVTPGRRAPTISKI,30

# Target: SpMyo1
# Test: as above
# Protocol: as §1
row,Binder,SPOT peptide array binding signal intensity
1,LKVTPGRRAPTISKI,352

# Target: SpNbp2
# Test: as above
# Protocol: as §1
row,Binder,SPOT peptide array binding signal intensity
1,LKVTPGRRAPTISKI,8

# Target: SpPex13
# Test: as above
# Protocol: as §1
row,Binder,SPOT peptide array binding signal intensity
1,LKVTPGRRAPTISKI,≤ 0

# Target: SpRvs167
# Test: as above
# Protocol: as §1
row,Binder,SPOT peptide array binding signal intensity
1,LKVTPGRRAPTISKI,≤ 0

# Target: SpSla1-D1-D2
# Test: as above
# Protocol: as §1
row,Binder,SPOT peptide array binding signal intensity
1,LKVTPGRRAPTISKI,4

# Target: SpSla1-D3
# Test: as above
# Protocol: as §1
row,Binder,SPOT peptide array binding signal intensity
1,LKVTPGRRAPTISKI,≤ 0
